An excerpt weighted towards active compounds, which were near 3.5% of everything screened.
MITF inh: human MITF inhibition, primary screen; O75030; AlphaScreen MITF homodimerization, bead proximity signal; inhibition, % at 2.6 µM; 650,000 tested, 0.91% active; AID 1259374; in the data active = inhibition above about 50%;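 note: 0% = vehicle wells with protein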
Target sequence (O75030 whole entry, looked up): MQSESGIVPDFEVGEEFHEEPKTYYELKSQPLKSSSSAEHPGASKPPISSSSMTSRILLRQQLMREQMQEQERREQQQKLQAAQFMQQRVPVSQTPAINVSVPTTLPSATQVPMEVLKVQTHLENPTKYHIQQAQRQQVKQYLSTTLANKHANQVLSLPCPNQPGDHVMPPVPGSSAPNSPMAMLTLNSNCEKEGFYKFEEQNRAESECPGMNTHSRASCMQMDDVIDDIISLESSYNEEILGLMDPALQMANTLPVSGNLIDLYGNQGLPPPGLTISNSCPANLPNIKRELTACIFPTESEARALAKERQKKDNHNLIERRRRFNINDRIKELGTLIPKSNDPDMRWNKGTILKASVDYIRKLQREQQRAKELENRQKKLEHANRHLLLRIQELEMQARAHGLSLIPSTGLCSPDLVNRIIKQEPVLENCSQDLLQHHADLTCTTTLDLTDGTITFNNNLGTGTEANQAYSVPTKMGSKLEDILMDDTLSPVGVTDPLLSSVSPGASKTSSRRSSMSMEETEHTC
TEAD-YAP inh: TEAD-YAP interaction inhibition. HEK-TIYL cells, TEAD-Gal4/YAP UAS-luciferase luminescence. inhibition, % at 9.12 µM. 640,000 tested, 1.4% active. AID 1259422; in the data active = inhibition above about 32%;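 note: 0% = median of test compound wells and 100% = reference inhibitor wells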
FBW7 act: human FBW7 E3 ligase activation, primary screen; 650,000 tested, 0.13% active; normalized activity (activation), % at 26.1 µM; Q969H0; AlphaScreen FBW7–phospho-cyclin E peptide binding, activator screen; AID 1259310; in the data active = normalized activity above about 1.9%;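 note: purified mutant Fbw7 with reduced substrate affinity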
GPR151 ag: human GPR151 activation. Q8TDV0. activation, % at 11.2 µM. AID 1508602. PathHunter beta-arrestin GPR151 cells, luminescence. 650,000 tested, 1% active; in the data active = activation above about 4.9%;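 note: 0% = median of compound wells and 100% = cells with positive control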
MITF inh conf: human MITF inhibition, confirmation | inhibition, % at 2.6 µM | shares compounds with MITF inh | AlphaScreen MITF homodimerization, biotin/His-MITF beads | 4,700 tested, 16% active;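 active = inhibition above a cutoff derived from the DMSO control wells, cut at about 28% in these data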;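 note: 0% = MITF dimer wells with DMSO only; inhibitors lower the bead chemiluminescence by keeping MITF from dimerizing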
AS interf DR: optically interferes with AlphaScreen signal in dose response; 480 tested, 6% active; AlphaScreen optical interference counterscreen, cell-free; IC50, µM; shares compounds with MITF inh; call rule not given here
AlphaScreen intf2: optically interferes with AlphaScreen signal; shares compounds with MITF inh; LysRS AlphaScreen counterscreen, signal interference, triplicate; 4,700 tested, 7.6% active; inhibition, % at 2.6 µM;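 active = inhibition above a cutoff derived from the DMSO control wells, cut at about 30% in these data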
Active calls of the source: *; . = not tested or not shown.

SMILES	MITF inh	TEAD-YAP inh	FBW7 act	GPR151 ag	MITF inh conf	AlphaScreen intf2	others
O=P(O)(O)C(O)(CCNC(=S)Nc1ccccc1)P(=O)(O)O	85*	4	0	-1	67*	6	AS interf DR=>6.8
CC(C)[C@@H](CO)Nc1ccc2ncc(-c3ccc4ccccc4c3)n2n1	-22	14	0	-1	.	.
COC(=O)c1cccc(NC(=O)/C(=C\c2ccco2)NC(=O)c2ccccc2OC)c1	7	0	0	0	.	.
CCOC(=O)COc1ccc2ccccc2c1/C=C/[N+](=O)[O-]	-1	-12	0	0	.	.
COc1cc(CN2CCc3nncn3CC2)cc2c1OCO2	0	6	0	2	.	.
CN(C)/C=C/C=C/C(=O)c1cccc(C(=O)/C=C/C=C/N(C)C)c1O	56*	-8	0	1	79*	-11	AS interf DR=>6.5
COCCNCCOc1c(Cl)cc(C)cc1Br	64*	-3	0	0	11	13
COc1ccc(OC)c(CNc2cccc(C)c2)c1	64*	5	0	2	15	22
CCCOc1ccc(/C(O)=C2\C(=O)C(=O)N(CCN(C)C)C2c2ccc(OC)c(OC)c2)c(C)c1 (stereo not given)	-6	-7	0	1	.	.
O=C(c1cccnc1)N1CCN(CC2CC=CCC2)CC1 (stereo not given)	71*	5	1	0	-7	-5
COc1c(/C=C/C(=O)O)c(O)c(OC)c2occc12	43	-10	0	0	.	.
CS(=O)(=O)c1ccc(N2CCN(S(=O)(=O)c3cccs3)CC2)c(F)c1	7	-7	0	2	.	.
O=C1c2ccccc2NC(c2ccc3c(c2)OCO3)N1Cc1ccccc1 (stereo not given)	-1	-6	0	0	.	.
COCCNC(=O)CCCN(C)S(=O)(=O)c1ccc([N+](=O)[O-])cc1	11	4	0	-1	.	.
O=C(CN1CCc2ccccc2C1)Nc1ccc(C(=O)N2CCCCC2)cc1	60*	-16	0	2	11	19
O=C(Nc1ccc(SC(F)F)cc1)c1cccc([N+](=O)[O-])c1	18	-16	1	0	.	.
COc1ccc(CN2CCC(N3CC(C)OC(C)C3)CC2)c(OC)c1OC (stereo not given)	65*	9	0	1	-2	2
Cc1ccccc1CN1CCN(S(=O)(=O)c2ccc([N+](=O)[O-])cc2)CC1	71*	4	0	-1	25	23
COc1ccc(I)cc1S(=O)(=O)N1CCN(Cc2ccccc2)CC1	3	4	0	1	.	.
Fc1ccc(C2CCN(Cc3cccnc3)CC2)cc1	53*	-2	0	0	4	9
COc1ccc(OC)c(NC(=O)CN(C)CC(=O)Nc2ccccc2Br)c1	74*	-6	0	0	15	17
COc1ccc2c3c(cccc13)C(=O)N(C)C2=O	67*	-5	0	0	76*	1	AS interf DR=>6.5
Cn1c(NCc2ccncc2)nc2ccccc21	-22	-4	0	0	.	.
COC(=O)c1ccc(=O)c2nc3/c(=C/O)c(O)cc(=O)c3[nH]c12	77*	-6	0	0	86*	-8
COc1ccc(OCC(=O)N/N=C/c2ccc(C(=O)O)cc2)c(Br)c1	4	2	0	-1	.	.
SMILES	MITF inh	TEAD-YAP inh	FBW7 act	GPR151 ag	MITF inh conf	AlphaScreen intf2	others
CCOC(=O)c1ccc(N2C(=O)c3n[nH]c(-c4cccs4)c3C2c2cccnc2)cc1 (stereo not given)	-6	17	0	0	.	.
Cc1cccc(C2CC(=O)Nc3cc4c(cc32)OCO4)c1 (stereo not given)	8	18	0	-1	.	.
COCCn1c(-c2ccncc2)nn(CN2CCOCC2)c1=S	-2	2	0	-2	.	.
O=C(NCc1cccnc1)c1cccc(-c2cccs2)c1	55*	2	0	-2	45*	-2	AS interf DR=>6.6
COc1cc(CN2CCN(Cc3ccco3)CC2)cc(OC)c1	83*	3	0	1	4	20
COC(=O)CC1=NN(c2nc3ccccc3[nH]2)C(=O)C1	79*	3	-1	3	70*	97*
CC(C)(C)OC(=O)N/N=C/c1ccccc1I	5	-25	0	-1	.	.
CC(C)(C)C(=O)COC(=O)c1cccc(N2C(=O)c3ccccc3C2=O)c1	53*	1	0	0	7	-2
Cc1ccc(NC(=O)c2sc3ncnc(N4CCOCC4)c3c2C)cc1Cl	20	-20	0	-1	.	.
CCCn1c(=O)c2c(nc3n(-c4ccccc4C)c(C)cn23)n(C)c1=O	11	1	0	1	.	.
O=[N+]([O-])c1ccccc1CN1CCN(C/C=C/c2ccccc2)CC1	58*	11	0	1	8	25
CN(C)C(=O)C(=O)c1c[nH]c2ccc(Nc3cc(Nc4ccccn4)c(C(F)(F)F)cn3)cc12	12	-5	0	2	.	.
O=C1CC(N2CCOCC2)C(=O)N1c1cc(C(F)(F)F)ccc1Cl (stereo not given)	88*	1	0	-1	-1	2
CC(C)(Oc1ccc(Cl)cc1)C(=O)O/N=C(\N)Cc1ccc([N+](=O)[O-])cc1	-1	-6	0	0	.	.
O=C(Nc1nc2c(ccc3ccccc32)s1)c1ccc(Oc2ccccc2)cc1	9	8	0	0	.	.
COC(=O)CN1CCN(Cc2nc3ccccc3[nH]2)CC1	52*	-11	0	-1	6	14
CCOC(=O)CN(C)Cc1ccccc1Br	59*	12	0	-1	-16	-4
Brc1c(OCCN2CCNCC2)ccc2ccccc12	64*	-11	0	-3	33*	17	AS interf DR=>6.5
O=C1N[C@@H](Cc2ccccc2)C(=O)N2CCN(C(=O)NC3CCCCC3)C[C@H]12	76*	13	0	1	69*	-3	AS interf DR=>6.5
CCOCCOC(=O)c1[nH]c2c(c1C)C(=O)CC(c1ccc(OC)c(OC)c1)C2 (stereo not given)	9	21	0	0	.	.
CCOc1ccc(/C=C/C(=O)Nc2ccc(N3CCOCC3)cc2)cc1	87*	13	0	0	7	14
COc1cc(CN2CCN(Cc3ccccc3C)CC2)c([N+](=O)[O-])cc1OC	75*	-3	0	2	6	17
Cc1nnn(C23CC4CC(CC(CC(=O)Nc5ccc(F)cc5)(C4)C2)C3)n1	75*	-8	1	0	10	9
COc1ccc(CN2CCN(C/C=C/c3ccccc3)CC2)cc1	47	-3	0	0	.	.
O=C(Nc1ccc(C(=O)Nc2ccc(C(=O)Nc3ccc(S(=O)(=O)O)c4cc(S(=O)(=O)O)cc(S(=O)(=O)O)c34)cc2)cc1)Nc1ccc(C(=O)Nc2ccc(C(=O)Nc3ccc(S(=O)(=O)O)c4cc(S(=O)(=O)O)cc(S(=O)(=O)O)c34)cc2)cc1	71*	.	0	1	67*	7	AS interf DR=>6.5
